CapD inh = blocks the Bacillus anthracis CapD enzyme; purified CapD enzyme, fluorescence intensity read-out; active compounds read low; z-score (no concentration beside the values); hit rate 0.23% among 140,000; AID 492967; in the data active = z-score mostly below about -2.9, no sharp cut-off; inactive = mostly above about -1.9
Each line names hits and unclear results; the compound was inactive in the other large screens. The sample as a whole holds a higher share of hits than the screen did.

O=C(Nc1ccccc1)c1ccc(Br)cc1	none
CN(C)/C=C/C=C/c1cc(=O)cc(/C=C/C=C/N(C)C)o1	CapD inh -15
CS(=O)(=O)C1=NN2C(=N)/C(=C\c3ccco3)C(=O)N=C2S1	none
C=CCOC(=O)C1=C(C)NC(SCC(=O)Nc2cc(OC)c(Cl)cc2OC)=C(C#N)C1c1cccs1 (stereo unspecified)	none
Cc1c(Cl)cccc1NC(=O)c1cccs1	none
Cc1ccc(N/N=C2/CCCNC2=O)cc1	none
CSc1sc(C(=O)/C=C/N(C)C)c(-c2cccs2)c1C#N	none
O=C(NCc1ccccc1)Nc1ccccc1	none
CC(=O)Oc1ccc(N(C(C)=O)S(=O)(=O)c2cccs2)cc1	none
Cc1c(C(=O)/C=C/N(C)C)nnn1-c1ccc(F)c(Cl)c1	none
COc1ccc(NC(=O)c2cccnc2Nc2cccc(F)c2)cc1	none
CCC1Sc2cc(S(=O)(=O)N3CCCc4ccccc43)ccc2NC1=O (stereo unspecified)	none
COC(CNC(=O)c1ccc(/C=C2\Sc3ccccc3N(Cc3ccc(F)cc3)C2=O)cc1)OC	CapD inh -8.5
CCc1nc2ccccc2c2c1C(=O)N(CC(O)c1ccccc1)C2=O (stereo unspecified)	none
Cc1c(C(=O)/C=C/N(C)C)nnn1-c1ccccc1	CapD inh -5.5
CN(C1CCN(Cc2ccccc2OCc2ccccc2)C1)S(=O)(=O)c1ccc(S(C)(=O)=O)cc1 (stereo unspecified)	none
Cc1oc2c(c1C(=O)NCc1ccccc1)C(=O)c1ccccc1C2=O	none
O=C(Cc1ncn[nH]1)NCCc1ccccc1	CapD inh -5.8
O=c1[nH][nH]c(=S)n1Cc1ccco1	none
Cc1cc(NS(=O)(=O)c2ccc(N=Cc3ccccc3O)cc2)no1	none
O=S(=O)(NC1CCN(Cc2ccc3ccccc3c2)C1)c1c(F)cccc1F (stereo unspecified)	none
N#CC(c1ccc(Br)cc1)N1CCN(C(C#N)c2ccc(Br)cc2)CC1 (stereo unspecified)	none
CCOC(=O)c1cnc(N2CCc3ccccc3C2)nc1N	CapD inh -3.88
COc1ccccc1N(CCOC(=O)c1ccc([N+](=O)[O-])c(C)c1)C1=NS(=O)(=O)c2ccccc21	none
CC(=O)N(C(C)=O)c1ncnc2sc3c(c12)CCCC3	CapD inh -5.4
CCCNC(=O)c1c(C)cc(=O)oc1C	none
Cc1c(C(=O)c2ccc([N+](=O)[O-])cc2)oc2c(Cl)cc(Cl)cc12	none
CC1CC(C)CN(C(=O)COC(=O)/C=C/c2ccco2)C1 (stereo unspecified)	none
N#CCC(=O)Nc1ccccc1Oc1ccccc1	none
O=C(NCC1CC1)c1ccc(Cn2cc(C(F)(F)F)ccc2=O)cc1	none
O=C(O)CCCC(=O)Nc1cccc2ccccc12	none
Cc1ccc(-c2nc3ccccc3c(=O)o2)cc1	none
CC(C)(C)Oc1ccc(C(=O)N(Cc2ccc(F)cc2)C2CCOC(C)(C)C2)cc1 (stereo unspecified)	none
Cc1cc(C(=O)O)ccc1-c1ccc(/C=C2\SC(=S)NC2=O)o1	CapD inh -9.45
O=C1S/C(=C/c2ccccc2Cl)C(=O)N1c1ccccc1	none
O=C(c1cccs1)c1cccs1	none
O=C1S/C(=C\c2ccc(F)cc2)C(=O)N1c1ccccc1	none
CC(C)(C)n1cnc2cc(NCc3ccccc3O)ccc21	none
CCNC(=O)c1cc2n(n1)CCCN(Cc1ccccc1)C2=O	none
CCCCN(CC)Cc1ccc(CNC(=O)Nc2ccccc2)o1	CapD inh -5.1
CCN(CC)c1ccc2cc(C(=O)NC(C)=O)c(=Nc3cccc(F)c3)oc2c1	none
CCCCN(CC)Cc1ccc(CNC(=S)Nc2cccc(F)c2)o1	none
CCC1C/C(=C/c2ccco2)C(=O)/C(=C/c2ccco2)C1 (stereo unspecified)	none
N#C/C(=C/c1ccccc1)C(=O)N/C=N/OCc1ccc(Cl)cc1Cl	none
O=[N+]([O-])c1cc(N=Cc2nc(-c3ccc(Br)cc3)oc2O)ccc1Cl	none
CC(Sc1nc2ccccc2s1)C(=O)O (stereo unspecified)	none
O=C(Nc1ccc(C(=O)c2ccccc2)cc1)c1ccccc1	none
N=C1S/C(=C/c2ccc(-c3cccc(C(=O)O)c3)o2)C(=O)N1c1nonc1N	CapD inh -6.1
COc1ccc2cc(C(=O)Nc3ccc(OC)c(OC)c3)c(=Nc3ccc(C(=O)O)cc3)oc2c1	CapD inh -3.4
Fc1ccc(Nc2nc3nonc3nc2Nc2ccc(F)cc2F)c(F)c1	none
O=C(Cn1c(=S)[nH]c2ccccc21)c1ccc(-c2ccccc2)cc1	none
Cc1oc(-c2ccccc2)cc1C(=O)/C=C/N(C)C	none
O=C(CSc1nnc(-c2ccccc2)c(-c2ccccc2)n1)Nc1ccc(F)cc1	none
CCOC(=O)c1cc(C#N)c(C)nc1N1CCN(C(=O)OCc2ccccc2OC)CC1	none
COc1ccc(C2=NN(C(=O)CCC(=O)O)C(c3cc(OC)ccc3OC)C2)cc1 (stereo unspecified)	none
Cc1ccc(-c2cccc(=O)o2)cc1	CapD inh -3.96
O=C1NCCC/C1=N/Nc1ccccc1	CapD inh -3.9
O=C(CC=Nc1ccccc1)c1ccccc1	none
COC(CNC(=O)c1ccc(/C=C2/Sc3ccccc3N(Cc3cccc(C)c3)C2=O)cc1)OC	none
C/C(C=Nc1ccccc1)=C\Nc1ccccc1	CapD inh -5
O=C1CSC(=S)N1/N=C/c1cc(Br)cc(Br)c1O	none
Cc1n[nH]c(C)c1CC(=O)NCCc1ccccc1	none
CNC(=O)N(O)C1N(C)C(=O)N(CCC2=CCCCC2)C1(C)C (stereo unspecified)	none
CN(C)/C=C/C(=O)c1cccs1	CapD inh -4.92
c1ccc(-c2cn(-c3ccccc3)c3ncnc(NCc4ccc5c(c4)OCO5)c23)cc1	none
COc1ccc(C2=N/C(=C\c3ccc4c(c3)OCO4)C(=O)O2)cc1	none
CCC(Sc1nc2ccccc2s1)C(=O)O (stereo unspecified)	none
NS(=O)(=O)c1ccc(C(=O)N/N=C/c2cc3ccccc3o2)cc1	none
COc1ccc(-c2cc(=Nc3ccc(O)cc3)c3cc(C)ccc3o2)cc1	none
N#CC1=C(N)NC(=S)C(C(N)=O)C1c1ccccc1 (stereo unspecified)	CapD inh -4.5
CCOC(=O)c1c(C)cccc1NC(=O)c1cccs1	CapD inh -1.73
Cc1ccc(C)c(NC(=O)c2cccs2)c1	none
CCN(CC)c1ncnc2sc3c(c12)CCCC3	none
O=C(NCc1ccco1)NCC(F)(F)F	none
CCc1nn2c(=O)cc(COc3cccc(NC(=O)C45CC6CC(CC(C6)C4)C5)c3)nc2s1	none
Cc1cc(C)n(-c2ccc(C(=O)O)cc2)n1	none
COC(=O)c1cccc(-c2ccc(/C=C3\SC(=N)N(c4nccs4)C3=O)o2)c1	none
O=C(Nc1ccc(-c2noc(-c3ccccc3[N+](=O)[O-])n2)cc1)c1ccc(Br)o1	none
CCCCC(CC)CN1CNC(=S)NC1 (stereo unspecified)	none
COc1ccc2cc(C(=O)Nc3ccc(Cl)cc3)c(=Nc3ccc(C(=O)O)cc3)oc2c1	none
COc1cc(/C=C2/SC(=S)N(CC(=O)O)C2=O)cc(OC)c1OC	none
COc1ccc(/C=N/c2n[nH]c(N)n2)cc1	none
CN(C)/C=C/C(=O)c1ccc2c(c1)CCO2	CapD inh -6.09
COc1ccc(OC)c(NC(=O)c2cc3ccc(OC)cc3oc2=Nc2ccc(C(=O)O)cc2)c1	none
CC(=O)C1=NN(c2cccc(Cl)c2C)C2(S1)c1ccccc1C(c1ccccc1)=NN2c1ccccc1 (stereo unspecified)	none
CC(=O)SC(CC(=O)O)c1nc2ccccc2s1 (stereo unspecified)	CapD inh -5.6
N#CC1(C#N)[C@H](C(N)=O)[C@H]1c1ccccc1	none
Cc1cccc(C(=O)NCc2c(C)c(C)n(Cc3ccccc3)c2-n2cccc2)c1	none
COc1cc(-n2cnc3cc(C(=O)NCCc4ccccc4)ccc32)cc(OC)c1OC	none
CCOC(=O)c1cc(C#N)c(C)nc1N1CCN(C(=O)OCC2CCCCN2Cc2cc(OC)c3c(c2)OCO3)CC1 (stereo unspecified)	none
CCOC(=O)c1sc2nc(C)nc(N3CCc4ccccc4C3)c2c1C	none
